Rows were chosen to be rich in hits. Some 1.1% of all compounds tested hit in one or more screens of this group.
PKA-R2B activ: activators of human PKA-R2B complex; P22694+P31323; PKA-R2B holoenzyme dissociation, Cy5-IP20 fluorescence polarization; R2B truncated from residue 108, S112A mutant; 0% DMSO only, 100% 113 µM cGMP; activation, % at 11.4 µM; 340,000 compounds, 0.079% hits; AID 504700;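 active means activation above a cutoff set at the mean over all compounds plus 3 SD, cut at about 18% in these data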;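 further: higher means more holoenzyme dissociation and a rise in polarization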
Target sequence (P31323 whole entry, looked up, other chains not shown, the tested form may be a part): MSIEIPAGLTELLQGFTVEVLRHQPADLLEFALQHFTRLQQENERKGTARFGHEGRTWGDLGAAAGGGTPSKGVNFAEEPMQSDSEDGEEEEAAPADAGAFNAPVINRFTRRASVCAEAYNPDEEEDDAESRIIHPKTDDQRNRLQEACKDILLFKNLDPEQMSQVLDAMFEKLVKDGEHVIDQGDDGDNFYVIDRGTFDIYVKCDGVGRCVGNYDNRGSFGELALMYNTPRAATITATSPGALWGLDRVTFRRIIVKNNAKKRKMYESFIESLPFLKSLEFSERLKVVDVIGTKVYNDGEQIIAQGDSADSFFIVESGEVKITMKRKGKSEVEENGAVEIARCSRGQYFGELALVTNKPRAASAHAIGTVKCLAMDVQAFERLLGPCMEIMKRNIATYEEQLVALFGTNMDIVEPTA
MsrA inh: inhibits bovine methionine sulfoxide reductase A; inhibition, % at 15.5 µM; purified bovine MsrA, absorbance read-out; 360,000 compounds, 0.75% hits; AID 651718;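 further: 0% = vehicle wells with enzyme and 100% = reference inhibitor wells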
PKA-R1A act: activators of PKA-R1A complex. P00514+P68181. PKA-R1A dissociation, Cy5-IP20 fluorescence polarization; scaled: DMSO 0%, 113 µM cGMP 100%. activation, % at 11.4 µM. 340,000 compounds, 0.083% hits. AID 504707;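 active means percent activation above the mean of all tested compounds plus 3 SD, cut at about 19% in these data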;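 further: higher means more PKAc released from R1A so a rise in polarization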
bovine MsrA act: activates bovine MsrA enzyme | purified bovine MsrA, absorbance read-out | activation, % at 10.6 µM | 360,000 compounds, 0.3% hits; in the data active means activation above about 7.5%;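 further: 0% = vehicle and 100% = reference activator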
MsrA conf: bovine MsrA inhibition, confirmed; shares compounds with MsrA inh; purified bovine MsrA, absorbance read-out; inhibition, % at 15.5 µM; 2,300 compounds, 41% hits; AID 651822;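 further: coupled to thioredoxin reductase with NADPH and selenocystamine and DMSO as substrate; 0% = vehicle only and 100% = full effect of reference inhibitor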
* = called active by the depositor; · = no result shown. Unless noted, no stated cut-off is given here; in the data, active means inhibition above about 4.5%; inactive means the rest.

SMILES | PKA-R2B activ | MsrA inh | PKA-R1A act | bovine MsrA act | MsrA conf
O=C(/C=C\c1cccs1)c1c(O)ccc2ccc(=O)oc12 | -4 | 5.4* | -11 | -7 | 6.3*
O=C1N=C(N2C=CC(=C3C=CNC=C3)C=C2)/C(=C/N=NC(=O)c2ccccc2O)S1 | -6 | 5.8* | -2 | -5 | 6.6*
OC(COc1ccc2ccccc2c1Br)Cn1ccnc1 (centres undefined) | 0 | 0 | -7 | 0 | ·
Cc1cccc(C)c1NC(=O)C1CCCN(CCCc2ccccc2)C1 (centres undefined) | 6 | 0 | -9 | -3 | ·
O=C(CCN1CCN(C(=O)c2ccco2)CC1)Nc1ccc(F)cc1 | 11 | 1 | 1 | -4 | ·
CCOC(=O)CSc1nc(=O)n2ccc(C)cc2n1 | 11 | 4.7* | -12 | -4 | 0
CCOc1ccccc1C1C(C#N)=C(N)N(N(C)C)C2=C1C(=O)CCC2 (centres undefined) | 2 | 0 | 1 | -2 | ·
CC1CC(=O)NN=C1c1ccc(N(C)C)c([N+](=O)[O-])c1 (centres undefined) | 9 | 4.7* | 5 | -5 | 4
Cn1cnc([N+](=O)[O-])c1Sc1nc(N)nc2c1ncn2C1CC(O)C(CO)O1 (centres undefined) | -3 | 5.5* | -4 | -1 | 3
CCN(CC)c1ccc(/C=N/NC(=O)Cc2cccs2)c(O)c1 | 0 | 6.2* | -2 | -9 | 3
Cc1[nH]nc(Nc2ccc(Br)cc2)c1[N+](=O)[O-] | -1 | 5.4* | 5 | -3 | 3
O=C(O)c1cc(-c2ccccc2)nc2nc(N3CCCCC3)sc12 | · | 5.8* | · | · | 2
CC1Cc2ccccc2N1C1=CC(=O)CCC1 (centres undefined) | -14 | 5.5* | -4 | -4 | 5.4*
COc1ccc(CNC(=O)[C@@H](Cc2ccccc2)NC(=O)[C@H]2O[C@@H](n3cnc4c(=O)[nH]c(N)nc43)[C@H](O)[C@@H]2O)cc1 | · | 0 | · | · | ·
O=c1[nH]ncc(N/N=C\c2ccncc2)c1Cl | 1 | 9.6* | 7 | -5 | 6.0*
CCN(CC)c1ccc(C=Nc2ccccc2C)c(O)c1 | 5 | 6.5* | -1 | -4 | 3
O=C(NC12CC3CC(CC(C3)C1)C2)c1cncc(Br)c1 | -9 | 1 | -10 | -3 | ·
COc1ccccc1/C=N/NC(=O)CN(C1=NS(=O)(=O)c2ccccc21)c1ccccc1 | -1 | 6.1* | -2 | -9 | 1
CCN(CC)c1ccc(C(=O)OCC(=O)Nc2ccccc2-c2ccccc2)cc1 | -5 | 5.8* | -17 | -8 | 3
Nc1ncnc(NCc2ccccc2)c1[N+](=O)[O-] | 4 | 4.9* | -12 | -10 | 2
Cn1c(=O)c2c(ncn2Cc2ccc(O)c([N+](=O)[O-])c2)n(C)c1=O | · | 0 | · | · | ·
CC1Cc2ccccc2N1C1=NS(=O)(=O)c2ccccc21 (centres undefined) | 3 | 2 | -1 | -1 | ·
COc1cc(/C=C/c2ccc3cccc([N+](=O)[O-])c3n2)ccc1OCC(=O)O | -2 | 5.8* | 7 | -5 | 2
O=C(N/N=C/C=C/c1ccc([N+](=O)[O-])cc1)c1cccs1 | 0 | 2 | -1 | -1 | ·
c1ccc2nc3c(nc2c1)CCCC3 | -1 | 1 | -2 | -1 | ·
SMILES | PKA-R2B activ | MsrA inh | PKA-R1A act | bovine MsrA act | MsrA conf
O=C(NCc1ccccc1)c1ccc(Oc2ccc(C(=O)NCc3ccccc3)cc2)cc1 | -1 | 0 | 0 | -1 | ·
CCOC(=O)C1=C(C)Nc2ccccc2N=C1NC(=O)c1oc2ccccc2c1COC | -10 | 0 | 0 | -5 | ·
COC(=O)c1ccc(S(=O)(=O)N2CCCN(Cc3cccc(Br)c3F)CC2)n1C | -4 | 15* | -11 | -1 | 11*
CCCCC[C@H]1CN(Cc2ccccc2)C(=O)[C@@H]1CC(=O)NCc1ccc(OC)cc1 | -6 | -1 | -1 | 0 | ·
CC(=O)NN1C(=O)c2ccc3c4c(ccc(c24)C1=O)C(=O)N(NC(C)=O)C3=O | -1 | 29* | -4 | -4 | 22*
O=C(NCc1ccco1)c1ccc(=O)oc1 | 0 | 7.9* | 4 | -6 | 6.2*
CC(C)[C@H](N)C(=O)N[C@H](C(=O)N1CCC2CCN(Cc3ccccc3)CC21)C(C)C (some centres undefined) | · | 0 | · | · | ·
O=c1[nH]ncc(N/N=C\c2cccnc2)c1Cl | -7 | 2 | 0 | -3 | ·
Nc1c(C(=O)N/N=C/c2cccnc2)oc2nc(-c3ccco3)cc(-c3ccco3)c12 | · | 2 | · | -6 | ·
COc1ccc(NC(=O)CSc2nc(C)c3c(c2C#N)CCCC3)cc1 | 7 | 1 | 6 | 1 | ·
O=C(NCc1ccccc1)c1ccc(=O)oc1 | 0 | 7.5* | 3 | -11 | 6.2*
COc1ccccc1/C=N\Nc1cn[nH]c(=O)c1Cl | -14 | 5.8* | -16 | -4 | 4.7*
O=c1[nH]ncc(N/N=C\c2cccs2)c1Cl | -5 | 9.1* | -5 | -2 | 6.2*
CCOc1ccccc1/C=N\Nc1cnn(Cc2ccccc2)c(=O)c1Cl | -11 | 2 | -12 | -1 | ·
CCN(CC)c1ccc(C=Nc2ccc(C#N)cc2)c(O)c1 | -9 | 7.6* | -7 | -14 | 5.6*
COC(=O)CNC(=O)c1ccc(=O)oc1 | 15 | 5.8* | 2 | -7 | 5.3*
Cn1cc(CC(=O)Nc2ccc(Nc3cccnc3)c(Br)c2)c2ccccc21 | · | 0 | · | · | ·
O=C(O)c1cc([N+](=O)[O-])c(Sc2nc3ccccc3[nH]2)c([N+](=O)[O-])c1 | -6 | 0 | -14 | -3 | ·
Nc1[nH]c(C(=O)c2ccccc2)c(-c2ccc3ccccc3c2)c1C(=O)NCc1ccc(-c2ccccc2)cc1 | · | 0 | · | · | ·
Cc1cccc(/C=N\Nc2cn[nH]c(=O)c2Cl)c1 | -6 | 8.1* | -19 | -4 | 5.0*
S=c1[nH]nc(Nc2cccc(Cl)c2)s1 | 7 | 2 | 12 | -3 | ·
COc1cc(/C=N/Nc2ccccn2)ccc1O | -2 | 4 | -1 | -4 | ·
CC(C)(C)c1ccc(C#C[C@@H]2C=C[C@@H](O)[C@@H](COC(=O)Nc3ccccc3)O2)cc1 | · | 0 | · | · | ·
Cc1cc2c(c(=O)o1)[C@@]1(C(=O)N(C)c3ccccc31)C1=C(CC(C)(C)OC1=O)O2 | · | 0 | · | · | ·
O=c1nccc(N/N=C/c2cccc(O)c2)[nH]1 | -4 | 6.8* | -1 | -1 | 4
SMILES | PKA-R2B activ | MsrA inh | PKA-R1A act | bovine MsrA act | MsrA conf
CCS(=O)(=O)CCSc1nc2ccccc2o1 | 0 | 6.1* | 7 | -2 | 4
S=c1nc(-c2ccccc2Cl)n(Cc2cccnc2)c2c1CCCC2 | -6 | 5.9* | 10 | -8 | 4.7*
COc1cc(/C=N/Nc2ccnc(=O)[nH]2)ccc1O | 8 | 6.9* | -8 | -5 | 6.3*
CCn1c(Sc2nc(C)nc3scc(-c4cccs4)c23)n[nH]c1=O | -10 | 10* | -1 | -7 | 10.0*
O=C(Cc1c[nH]c2ccccc12)N1CCN(S(=O)(=O)c2cccc(Cl)c2Cl)CC1 | -5 | 1 | 1 | -3 | ·
CCCCN(CC)CCCNC(=O)CC1Oc2ccccc2NC1=O (centres undefined) | 3 | 1 | 8 | -2 | ·
Cc1onc(-c2c(Cl)cccc2Cl)c1C(=O)N(C)Cc1ccccc1 | 5 | 1 | -6 | -1 | ·

Compound activity deposited in PubChem by The Scripps Research Institute Molecular Screening Center.
